Our source for the Potency values is PubChem BioAssay AID504895 (National Center for Advancing Translational Sciences (NCATS), 2011).

Inconclusive results are not listed. Entries that show only a call come without a potency. Active and inactive are the calls of the source. Calls come from the whole dose curve; as a rule, active = well fitted curve in the direction sought with a large enough effect; inconclusive = small, poorly fitted or top-dose-only effect, or another doubt; inactive = no such curve, though single readings can be large or run the other way.

The target of the experiment is Protein phosphatase EYA2 (Homo sapiens) (UniProt O00167). The experiment is described as follows: Inhibitors of Eya2ED: Hit Confirmation in Primary Screen. The note with it: Recombinant Eya2ED, OMFP fluorescence phosphatase assay; series mostly up to 76.9 µM. In short, it runs like this: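 Hits were retested as 12-point titrations. Compound sat 10 min at ambient with Eya2 (0.2 uM in dispense) in HEPES pH 7.5 buffer with NaCl, MgCl2, BSA and DTT, then OMFP substrate (50 uM in dispense) was added. Dephosphorylation was read by fluorescence at 485/525 nm after a further 10 min.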
Chain of Protein phosphatase EYA2 (Homo sapiens) (O00167 whole entry, looked up): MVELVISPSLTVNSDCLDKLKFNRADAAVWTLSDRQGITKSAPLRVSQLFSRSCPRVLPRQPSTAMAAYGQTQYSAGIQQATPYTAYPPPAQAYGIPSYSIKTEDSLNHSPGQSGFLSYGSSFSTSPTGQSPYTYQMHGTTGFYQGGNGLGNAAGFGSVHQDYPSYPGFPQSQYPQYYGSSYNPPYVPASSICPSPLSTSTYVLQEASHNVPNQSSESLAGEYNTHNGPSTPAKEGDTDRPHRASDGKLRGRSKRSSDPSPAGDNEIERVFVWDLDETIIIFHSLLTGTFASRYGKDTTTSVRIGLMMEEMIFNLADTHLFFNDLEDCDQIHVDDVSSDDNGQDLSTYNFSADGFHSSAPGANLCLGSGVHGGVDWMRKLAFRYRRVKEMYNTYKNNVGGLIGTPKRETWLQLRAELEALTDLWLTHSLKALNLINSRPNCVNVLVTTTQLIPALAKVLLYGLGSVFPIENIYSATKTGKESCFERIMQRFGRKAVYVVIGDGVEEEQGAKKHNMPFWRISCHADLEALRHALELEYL
As for `Nc1ccccc1-c1nc2ccccc2[nH]1`, the Potency entry is “inactive”.

Consider `O=C(CN1C(=O)c2ccccc2S1(=O)=O)Nc1cccc(S(=O)(=O)N2CCOCC2)c1`, for which the Potency result was “inactive”.

As for `COc1ccccc1OCCCCOc1ccccc1F`, the Potency entry is “inactive”.

Turning to `O=S(=O)(c1ccc(F)cc1)N1CCC2(CC1)OCCN2S(=O)(=O)c1cccs1`, the Potency result was “inactive”.

With `O=C(NCCC1CCCCN1S(=O)(=O)c1ccccc1)C(=O)NCc1ccccn1` (stereo unspecified), the Potency result was “inactive”.

As for `O=C(CCCC(=O)N(CC(=O)NC1CCCCC1)c1ccccc1F)Nc1ccccn1`, the Potency entry was “inactive”.

As to `NC(=O)Nc1ccc(C(=O)OCC(=O)NC2CCCCC2)cc1`, the Potency entry was “inactive”.

As for `CC(C)Cc1nnc(NC(=O)c2cc3c(s2)CCC3)s1`, the Potency entry was “inactive”.

Regarding `Cc1cc(C(N)=O)nn1-c1c(Cl)cc(Cl)cc1Cl`, the Potency result is “inactive”.

For the compound `O=C(COC(=O)c1cc(Cl)ccc1Cl)NC1CCCC1`, the Potency result was “inactive”.

Consider `O=C(N/N=C/c1ccc(Sc2ccccn2)o1)c1cc2ccccc2cc1O`, for which the Potency result was “inactive”.

Regarding `O=C(CCc1nc2ccccc2s1)NCc1ccccc1F`, the Potency result is “inactive”.

For `COc1ccc(NS(=O)(=O)c2cc([N+](=O)[O-])ccc2NN=Cc2ccccc2OCC(=O)O)cc1`, the Potency result was “inactive”.

Regarding `CCC(C)N(C(=O)c1csnn1)C(C(=O)NC1CCCC1)c1ccccc1F` (stereo unspecified), the Potency entry was “inactive”.

For `Cc1cc(C)n(C(=O)COc2ccccc2[N+](=O)[O-])n1`, the Potency result is “inactive”.

Consider `O=C(C1CCC(=O)N(C2CCCC2)C1)N1CCC(Oc2cccc(F)c2)CC1` (stereo unspecified), for which the Potency entry is “inactive”.

On to `O=C(NN=C1CCCC1)c1[nH]c2ccc(Br)cc2c1-c1ccccc1`, for which the Potency entry was “inactive”.

As for `CCCc1nnc(SCc2ccc(C(=O)OC)o2)n1N`, the Potency result was “inactive”.

`Cc1onc(-c2ccccc2Cl)c1C(=O)OCC(=O)N1CCC(C)CC1`: the Potency result was “inactive”.

Regarding `CC1CN(S(=O)(=O)c2ccc(C(=O)Nc3nnc(-c4ccco4)o3)cc2)CC(C)O1` (stereo unspecified), the Potency entry was “inactive”.

In the case of `COc1ccccc1N1C(=O)C2C3C=CC(C3)C2C1=O` (stereo unspecified), the Potency result is “inactive”.

Regarding `O=C(NC1CCN(Cc2ccccc2)CC1)c1cccc(S(=O)(=O)Nc2ccc(SC(F)F)cc2)c1`, the Potency entry was “inactive”.

On to `COc1ccc2c(c1)[C@H]1[C@H](CO2)[C@H](c2ccccc2)[C@]2(C)C(=O)Nc3ccc(F)cc3C(=O)N12`, for which the Potency result was “inactive”.

In the case of `C=CCC1(C#N)C(=S)NC(C)=C(C(=O)OCC)C1c1ccccc1` (stereo unspecified), the Potency entry was “inactive”.

In the case of `CC(C)(C)OC(=O)NCCCCCc1nnc(SCc2ccccc2F)o1`, the Potency result is “inactive”.

With `Oc1oc(C=Nc2ccc(F)cc2F)c2ccccc12`, the Potency entry is “inactive”.

Regarding `CC(C)(C)C(=O)Nc1nc(=S)ss1`, the Potency entry was “inactive”.

On to `O=C(NC1CCCCC1)c1cc2nc3c(c(C(F)(F)F)n2n1)CCCC3`, for which the Potency result was “inactive”.

For `COc1ccc(Cl)cc1CSc1ncn[nH]1`, the Potency entry was “inactive”.

As to `CS(=O)(=O)c1ccc2nc(NC(=O)c3cccc([N+](=O)[O-])c3)sc2c1`, the Potency entry was “inactive”.

On to `COc1ccc2oc(C(=O)OCC(=O)N3CCCCC3C)c(C)c2c1` (stereo unspecified), for which the Potency result is “inactive”.
